High-throughput results (PubChem)
Compounds with a hit are over-represented: about 4.7% of the library has one in this group of screens.
tim23-1 inh: inhibits growth of tim23-1 mutant yeast | S. cerevisiae tim23-1 growth, BacTiter-Glo luminescence, 24 h | inhibition, % at 20 µM | actives 1.3% (n = 330,000);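 active = growth inhibition of the mutant yeast at or above 50%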;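 note: temperature-sensitive mutant grown at 25 °C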
tim10-1 inh: inhibits growth of tim10-1 mutant yeast. inhibition, % at 20 µM. actives 2.2% (n = 330,000). S. cerevisiae tim10-1 ts strain growth, BacTiter-Glo, 24 h. AID 463190;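 active = inhibition of at least 40%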;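 note: mutant grown at 25 °C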
PfHsp90 set2: reduces growth (ATP signal) of yeast expressing P. falciparum Hsp90. S. cerevisiae expressing PfHsp90, BacTiter-Glo ATP, 48 h; yeast lacking PDR1 and PDR3 efflux regulators. inhibition, % at 9.4 µM. actives 0.32% (n = 310,000). AID 504621;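 active = every replicate shows inhibition above about 80%, whatever the replicate mean, limit read from the data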
SKKanGAS inh: SKKanGAS growth inhibition; inhibition, % at 7.5 µM; actives 1.3% (n = 300,000); S. pyogenes SKKanGAS, kanamycin growth, BacTiter-Glo, 6 h;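 active = mean replicate score, as percent of positive control median, at least 50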;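 note: strain carries kanamycin resistance gene driven by streptokinase promoter and grows in 40 µg/ml kanamycin; loss of luminescence reflects streptokinase promoter inhibition or plain growth inhibition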
TIM10 inh: TIM10 yeast growth inhibition | actives 1.4% (n = 330,000) | S. cerevisiae TIM10 strain growth, BacTiter-Glo luminescence, 24 h | inhibition, % at 10 µM | AID 463195;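 active = inhibition of 40% or more at the single tested concentration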;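 note: wild-type TIM10 isogenic control strain grown at permissive 25 °C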
Calb FLC: affects C. albicans growth with fluconazole; C. albicans CaCi-2 (fluconazole-resistant clinical isolate) + fluconazole, Alamar Blue growth, 48 h; growth inhibition, % (concentration not given with the values); actives 0.57% (n = 300,000);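 active = growth inhibition above about 58% in most replicates, limit read from the data, passing the limit was not always enough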;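 note: all wells also contain fluconazole at 8 µg/ml as a sub-toxic cotreatment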
Numbers stand for hits; 0 = inactive; - = no result given.

SMILES	tim23-1 inh	tim10-1 inh	PfHsp90 set2	SKKanGAS inh	TIM10 inh	Calb FLC
CN(C)c1ccc(/C=C/C(=O)c2ccccc2O)cc1	0	0	0	0	0	0
Cc1n[nH]c(=S)n(NC(=O)CC(=O)Nn2c(=S)[nH]nc(C)c2=O)c1=O	0	0	0	0	0	93
S=c1[nH]nc(-c2cccs2)n1/N=C/c1c(Cl)cccc1Cl	0	0	0	62.6	0	0
O=C(/C=C/c1cccs1)Nc1nccs1	0	0	0	0	0	0
CC(=O)c1ccc(O)c(CC=C(C)C)c1O	0	0	-	0	0	0
CCOc1ccc(-c2c(C(=O)N/N=C/C3CC=CCC3)nnn2-c2nonc2N)cc1 (stereo unspecified)	0	0	0	0	0	0
C(=C\c1ccccc1)/C=N/Nc1nc(N2CCCCC2)nc(N2CCCCC2)n1	0	0	0	0	0	93
CC(=O)N1c2ccc(S(=O)(=O)N3CCC(C(=O)Nc4cc(C)ccn4)CC3)cc2CC1C (stereo unspecified)	0	0	0	52	0	0
CC(C)C(NCC(=O)Nc1ccccc1C(=O)NC1CC1)c1ccccc1 (stereo unspecified)	0	0	-	-	0	-
Cn1c(SCC(=O)Nc2cccnc2Cl)nnc1-c1ccco1	0	0	0	-	0	-
Cc1nnc(NC(=O)c2c(-c3ccccc3Cl)noc2C)s1	0	0	0	0	0	82.8
CCCC1C(c2ccco2)NC(c2ccco2)CC1(C)O (stereo unspecified)	0	0	0	0	0	88.7
CCOC(=O)c1ccc(NC(=O)c2nc[nH]c2C(=O)NCCCCCNC(=O)OC(C)(C)C)cc1	0	0	0	64	0	0
CC(C)CC(=O)/C(=C\c1ccc(Cl)cc1Cl)n1cncn1	-	-	129	0	-	0
O=C(N/N=C/c1c[nH]c2ccccc12)c1ccn(Cc2ccc(Cl)cc2Cl)n1	0	0	0	54.7	0	0
CC(C)(C)[C@H]1CCC(=O)N([C@H](CSc2ccccc2)Cc2ccccc2)CC1	0	0	-	63	0	0
Cc1ccsc1C(=O)N(C)C1CCS(=O)(=O)C1 (stereo unspecified)	0	0	0	-	0	-
COCCN(C(=O)COC(=O)CCC(=O)c1ccc(Cl)cc1)c1c(N)n(Cc2ccccc2)c(=O)[nH]c1=O	0	0	0	0	0	0
Cc1cccc[n+]1CC(=O)c1ccc(NC(=O)c2ccccc2)cc1	0	0	0	0	0	0
O=C(CCl)N(C1CCCC1)C1CCS(=O)(=O)C1 (stereo unspecified)	0	0	0	0	0	0
Cc1ccc(-c2cc(-c3ccc(F)cc3)nc(N)c2C#N)o1	0	0	0	0	0	0
O=C(C=Cc1ccccn1)c1ccccc1O	-	-	114	-	-	-
CCOC(=O)C1CCN(C(=O)C(C)c2ccc([N+](=O)[O-])cc2)CC1 (stereo unspecified)	0	0	0	0	0	0
O=C(C1CC1)N1CCc2cc(S(=O)(=O)NCCCN3CCCCC3)ccc21	0	0	0	0	0	0
COc1ccc(NC(=O)CSc2nc3nc(C)cc(C)n3n2)cc1	0	0	0	0	0	0
SMILES	tim23-1 inh	tim10-1 inh	PfHsp90 set2	SKKanGAS inh	TIM10 inh	Calb FLC
O=C(NCC1CCCO1)c1cc([N+](=O)[O-])ccc1N1CCC(Cc2ccccc2)CC1 (stereo unspecified)	0	0	97	-	0	-
O=S(=O)(c1ccc(F)cc1)N1CCN(CC(O)COc2ccccc2F)CC1 (stereo unspecified)	0	0	0	0	0	0
CSc1n[nH]c2nc3c(c(=O)n12)C1(CCCCC1)Cc1ccccc1-3	0	0	0	60	0	0
Cc1sc2nc(-c3ccccn3)[nH]c(=O)c2c1-c1ccccc1	0	0	0	80	0	0
CCOc1ccccc1N1CCN(C(=O)c2cc(-c3cccnc3)nc3c(Cl)cccc23)CC1	0	0	0	0	0	0
CC1=NN(C(N)=S)C(=O)C1N=Nc1ccccc1 (stereo unspecified)	0	0	0	0	0	0
Cn1c(=O)c(C(=O)NCc2ccc(F)cc2)c(O)c2ccccc21	0	0	0	0	0	0
COCc1n[nH]c(=S)n1-c1ccccc1	0	0	0	0	0	0
Cc1nc(N)sc1N=Nc1ccc(F)cc1	0	0	0	81	0	0
O=C(c1cnn2c(C(F)(F)F)cc(-c3ccc(F)cc3)nc12)N1CCc2ccccc2C1	0	0	0	62	0	0
O=C1Nc2ccc(Br)cc2/C1=C/C(=O)c1ccccc1	-	-	106	-	-	-
O=c1[nH]c(-c2ccccn2)nc(C(F)(F)F)c1Br	0	0	90	0	0	108
Cc1cc(/C=c2\sc3nc4ccccc4n3c2=O)c(C)n1-c1ccc(C(=O)O)cc1	-	-	111.8	0	-	0
Cc1ccc(S(=O)(=O)Nc2ccc3ccccc3c2[N+](=O)[O-])cc1	-	-	115.4	-	-	-
CC(=O)N1CCN(c2ccc(OC[C@H]3CO[C@](Cn4ccnc4)(c4ccc(Cl)cc4Cl)O3)cc2)CC1	0	0	104.4	0	0	-
CNC(=S)N1N=C(c2ccccc2)CC1c1ccccc1Cl (stereo unspecified)	0	0	0	0	0	65
CCN(CCO)C1CC(=O)N(c2ccccc2C)C1=O (stereo unspecified)	0	0	124	0	0	0
CN(CCCNC(=O)CCCOc1cc(=O)n(C)c2ccccc12)Cc1ccccc1	0	0	0	0	0	116
Cc1cc(C)n(-c2nc(SCCN(C)C)c3c4c(sc3n2)CCCC4)n1	0	0	-	0	0	79
Cc1ccccc1-c1nc2c3ccccc3nc(=S)n2[nH]1	-	-	0	94.4	-	0
C[C@H]1[C@H](C)CC[C@]2(C(=O)O)CC[C@]3(C)C(=CC[C@@H]4[C@@]5(C)CC[C@H](O)C(C)(C)[C@@H]5CC[C@]43C)[C@H]12	0	0	0	106.7	0	-
O=c1c2ccccc2ncn1CCCOc1ccccc1[N+](=O)[O-]	0	0	0	0	0	0
Nc1[nH]n2c(=O)cc(-c3ccccc3)nc2c1N=Nc1ccccc1	0	0	-	104	0	0
CO[C@H]1C=CO[C@@]2(C)Oc3c(C)c(O)c4c(O)c(c(C=NN5CCN(C6CCCC6)CC5)c(O)c4c3C2=O)NC(=O)C(C)=CC=C[C@H](C)[C@H](O)[C@@H](C)[C@@H](O)[C@@H](C)[C@H](OC(C)=O)[C@@H]1C	0	0	-	105	0	-
CCOc1ccc(NS(=O)(=O)c2ccc(-c3ccc(=O)[nH]n3)o2)cc1	0	0	0	0	0	0
O=[N+]([O-])c1ccc(CN2CCN(c3ccccc3)CC2)o1	0	0	0	0	0	0
Cc1ccccc1NS(=O)(=O)c1c(C(=O)N2CCCCCC2)c(C)n(C)c1C	0	0	0	0	0	0
O=C(c1ccco1)N(Cc1cccc([N+](=O)[O-])c1)c1ccc(Br)cc1	0	0	0	0	0	0
